Test results published in PubChem BioAssay (NCI).
This is part of a sample that, as a whole, favours compounds with a hit. Of some 83,000 tested, about 20% had one in any assay.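 Method: cells in 96-well plates; compound added at one concentration; 48 h incubation; percent growth measured; values under 10 scored active.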 Unmarked numbers belong to inactive results. Active and inactive are the calls of the source.

Columns and labels:
Experiment in all cases: NCI-60 one-dose screen, 48 h (100 = growth as untreated, 0 = no growth, -100 = all killed)
Settings in all cases: 10 µM unless noted
SR leukemia = tested on: SR leukemia
OVCAR-8 ovarian = tested on: OVCAR-8 ovarian
OVCAR-5 ovarian = tested on: OVCAR-5 ovarian
OVCAR-4 ovarian = tested on: OVCAR-4 ovarian
SK-OV-3 ovarian = tested on: SK-OV-3 ovarian
IGROV1 ovarian = tested on: IGROV1 ovarian
OVCAR-3 ovarian = tested on: OVCAR-3 ovarian
HS 578T breast = tested on: HS 578T breast
NCI/ADR-RES ovarian = tested on: NCI/ADR-RES ovarian
RPMI-8226 leukemia = tested on: RPMI-8226 leukemia

SMILES	growth (SR leukemia)	growth (OVCAR-8 ovarian)	growth (OVCAR-5 ovarian)	growth (OVCAR-4 ovarian)	growth (SK-OV-3 ovarian)	growth (IGROV1 ovarian)	growth (OVCAR-3 ovarian)	growth (HS 578T breast)	growth (NCI/ADR-RES ovarian)	growth (RPMI-8226 leukemia)
CS(=O)CC(=N\O)/C(CS(C)=O)=N\O (stereo not given)	99.8%	95.5%	103%	103%	103%	109%	108%	106%	108%	
CCCCCC(=O)OCCC1CCCCC1	88.9%	104%	105%	101%	106%	108%	95.3%	89.7%	103%	
OCCOc1ccc(-c2cc(-c3ccccn3)nc(-c3ccccn3)c2)cc1	5.14% (active)		-36.4% (active)	5.18% (active)	18.5%	-17.6% (active)	-32.7% (active)		-57% (active)	2.3% (active)
COc1cc(N)c2ncccc2c1Cl	91.3%		90.2%	128%	105%	117%	118%		112%	83.9%
CCCC(OC(C)=O)c1ccc2c(c1)OCO2 (stereo not given)	103%	99%	106%	110%	105%	104%	105%	99.6%	104%	
C=CC(C)(C)n1cc(C2=C(O)C(=O)C(c3cn(C(C)(C)C=C)c4ccccc34)=C(O)C2=O)c2ccccc21	71.6%		122%	92.4%	94.3%	99.5%	107%		97.5%	104%
CC(C)c1ccc(C(=O)OCCCl)cc1	106%	94%	96.5%	104%	101%	109%	123%	94.7%	102%	
C=C1C(=O)C2CCC1C2 (stereo not given)	96.7%		101%	111%	105%	111%	95.2%		105%	106%
CCN(CC)CCOC(=O)Nc1c(C(C)C)cccc1C(C)C	101%	102%	104%	108%	95.7%	100%	114%	105%	113%	
Cn1c(=O)[nH]c2ccccc2c1=O	100%		123%	110%	108%	111%	112%		102%	112%
CC(=O)OCC1OC(n2cnc3c(=S)nc(N)[nH]c32)C(OC(C)=O)C1OC(C)=O (stereo not given)	12.9%	76.6%	70%	82.5%	50.1%	96.6%	83.4%	77.3%	78.4%	
CC(=O)c1cc(O)ccc1O	94.2%	95.9%	99.9%	108%	107%	117%	119%	110%	92.8%	
Oc1cc2ccccc2c(-c2c(O)c(O)cc3ccccc23)c1O		39%	51.8%	27.3%	31.7%	-47.5% (active)	44.9%	33.9%	23%	-33.3% (active)
OC1Cc2ccccc2C1	94.6%		95.4%	110%	111%		104%	96%	93.9%	
CCCCCCCCCCCCCCCCCC(=O)NCCNC(=O)CCCCCCCCCCCCCCCCC	0.967% (active)	98.2%	94.8%	95%		66.3%	96.9%	107%	93.9%	
CCCCN(C(=O)CC)c1ccccc1		101%	105%	105%	114%	102%	111%	99.4%	110%	85.1%
O=C(CCl)Oc1ccc([N+](=O)[O-])cc1	102%	102%	107%	106%	133%	106%	121%	128%	105%	
Cc1ccc(NC(=O)c2ccccc2Cl)cc1	92.3%	115%	99.1%	107%	124%	93.8%	122%		111%	

SMILES	growth (SR leukemia)	growth (OVCAR-8 ovarian)	growth (OVCAR-5 ovarian)	growth (OVCAR-4 ovarian)	growth (SK-OV-3 ovarian)	growth (IGROV1 ovarian)	growth (OVCAR-3 ovarian)	growth (HS 578T breast)	growth (NCI/ADR-RES ovarian)	growth (RPMI-8226 leukemia)
C/C(O)=C(/C=N/C(=S)Nc1ccccc1)C(=O)Nc1ccccc1C	91.7%	96.3%	117%	83%	101%	105%	105%	94.8%	103%	
CC(c1ccccc1)N1C(=O)CSC1=S (stereo not given)		34.2%	91.2%	29.7%	104%	-31.6% (active)	-13.1% (active)	81.3%	-62.5% (active)	16.9%
CCOC(=O)c1c[nH][nH]c1=O	109%	105%	94.8%	101%	110%		112%	119%	98.4%	
Oc1ccc(CCC2CCNc3ccccc32)cc1 (stereo not given)	75.7%	73.4%	97.9%	63.2%	73.1%	91.1%	84.1%	91.8%	74.7%	
CSCC[C@@H]1C(=O)N(C)[C@H](C(C)(C)C)N1C(=O)c1ccccc1	124%	100%		105%		100%	103%	111%	104%	
CCOC(=O)N[C@H]1CCc2cc(OC)c(OC)c(OC)c2-c2ccc(SC)c(=O)cc21	3.83% (active)	20.8%	23.3%	53.4%	28.7%	21.7%	-9.45% (active)		0.533% (active)	
OCC1CCC(O)C(CO)N1 (stereo not given)	101%	112%	88.4%	94.6%	118%	110%	107%		118%	
CCOC(OCC)C(=O)c1ccccc1	132%	89.8%	94.1%		105%	105%	99.9%	94.3%	108%	
Cc1cc2c(C(C)C)c(O)c(O)c(C=Nc3ccccc3[N+](=O)[O-])c2c(O)c1-c1c(C)cc2c(C(C)C)c(O)c(O)c(C=Nc3ccccc3[N+](=O)[O-])c2c1O		76.2%	102%	74.4%	97.5%	80.6%	79.1%	81%	94.8%	61.5%
Cc1ccc(S(N)(=O)=O)cc1Cl		105%	103%	115%	110%	109%	115%	117%	117%	103%
CN(C)c1ccc2c(N(C)C)cc(N(C)C)nc2c1		78.3%	102%	72.1%	87.5%	103%	93.6%	100%	77%	69.8%
O=C(NC(=S)N1CC=CCC1)c1ccccc1		100%	97.4%	116%	107%	122%	115%	92.7%	108%	104%
CC(=O)Nc1ncc(S(=O)(=O)c2ccc([N+](=O)[O-])cc2)s1	96.4%	103%	109%	102%		112%	120%		118%	
CCNc1ncnc2[nH]ncc12	143%	72.3%	104%	108%		124%	112%	109%	105%	
NNC(=O)CCCCl	114%	104%		106%	123%	106%	104%	112%	106%	
COc1ccc(NNS(=O)(=O)O)cc1	93.2%	98.4%	93.3%	111%	102%		114%	92.2%	92.4%	
Oc1ccc2ccccc2c1CN1CCOCC1		105%	113%	108%	104%	106%	120%	112%	113%	97.5%
